According to PubChem BioAssay:
Values without a mark were called inactive. Active and inactive are the calls of the source. Rule as the data show it, unless noted: active = inhibition above about 33%; inactive = the rest.

Columns and labels:
[1] = molecular target: Nuclear receptor coactivator 3 (Homo sapiens) (UniProt Q9Y6Q9); assay: SRC3 coactivator transcriptional activity inhibitors, confirmation, cell-based, luminescence, quadruplicate (AID 588792;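 active = mean inhibition over 43.08%, the solvent-only control mean plus 3 SD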;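 also: 0% = DMSO treated cells and 100% = gossypol at 36 µM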); settings: HEK293 GAL4-SRC3 luciferase reporter, at 3.6 µM, active compounds read high
Sequence of Nuclear receptor coactivator 3 (Homo sapiens) (Q9Y6Q9 whole entry, looked up, the tested form may be a part): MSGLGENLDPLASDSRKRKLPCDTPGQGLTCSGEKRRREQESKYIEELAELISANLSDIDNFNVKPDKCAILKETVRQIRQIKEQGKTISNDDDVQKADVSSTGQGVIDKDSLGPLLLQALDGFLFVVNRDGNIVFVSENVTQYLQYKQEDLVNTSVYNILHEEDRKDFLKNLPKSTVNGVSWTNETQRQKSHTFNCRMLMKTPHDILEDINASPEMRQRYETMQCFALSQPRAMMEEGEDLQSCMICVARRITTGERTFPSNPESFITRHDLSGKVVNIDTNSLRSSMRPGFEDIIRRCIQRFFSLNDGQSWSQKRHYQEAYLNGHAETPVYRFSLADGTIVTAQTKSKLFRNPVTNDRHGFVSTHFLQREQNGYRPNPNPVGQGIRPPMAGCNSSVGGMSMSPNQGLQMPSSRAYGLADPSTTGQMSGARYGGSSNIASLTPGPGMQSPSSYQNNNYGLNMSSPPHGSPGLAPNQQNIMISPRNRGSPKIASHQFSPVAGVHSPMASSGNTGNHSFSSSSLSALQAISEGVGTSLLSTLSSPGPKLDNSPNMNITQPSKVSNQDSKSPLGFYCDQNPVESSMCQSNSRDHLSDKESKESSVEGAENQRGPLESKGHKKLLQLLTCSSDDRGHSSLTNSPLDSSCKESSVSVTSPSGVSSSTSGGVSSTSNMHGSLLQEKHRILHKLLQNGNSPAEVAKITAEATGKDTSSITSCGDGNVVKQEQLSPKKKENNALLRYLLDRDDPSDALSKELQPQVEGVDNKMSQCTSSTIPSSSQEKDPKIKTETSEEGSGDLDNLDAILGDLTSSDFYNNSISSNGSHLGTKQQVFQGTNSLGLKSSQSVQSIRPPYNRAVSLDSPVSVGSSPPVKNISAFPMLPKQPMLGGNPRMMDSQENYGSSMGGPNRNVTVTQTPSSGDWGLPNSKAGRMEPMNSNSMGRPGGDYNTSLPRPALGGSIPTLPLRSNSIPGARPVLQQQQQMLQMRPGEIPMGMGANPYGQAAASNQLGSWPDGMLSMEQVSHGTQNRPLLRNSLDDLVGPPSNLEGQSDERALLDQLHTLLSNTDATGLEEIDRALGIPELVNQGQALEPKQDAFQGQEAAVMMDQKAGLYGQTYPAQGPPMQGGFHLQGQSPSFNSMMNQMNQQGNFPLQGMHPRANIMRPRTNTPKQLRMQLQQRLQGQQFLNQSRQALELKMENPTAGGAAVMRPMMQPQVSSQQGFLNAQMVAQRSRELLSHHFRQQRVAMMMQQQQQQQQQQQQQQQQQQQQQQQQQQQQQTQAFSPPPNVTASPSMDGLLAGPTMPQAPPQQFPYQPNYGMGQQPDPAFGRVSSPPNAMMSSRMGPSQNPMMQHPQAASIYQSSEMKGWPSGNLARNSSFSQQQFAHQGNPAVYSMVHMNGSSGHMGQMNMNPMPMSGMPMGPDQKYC

[2] = test system: transactivating tegument protein VP16 (Human herpesvirus 1), Gal4-VP16 luciferase reporter; assay: VP16 transactivation inhibitors, counter-screen for SRC3 inhibitor project, cell-based, luminescence, high throughput (AID 588794; in the data active = inhibition above about 30%); settings: mammalian cells, VP16-driven luciferase reporter luminescence; at 3.6 µM; active compounds read high
[3] = molecular target: Nuclear receptor coactivator 1 (Homo sapiens) (UniProt Q15788); assay: SRC1 coactivator transcriptional activity inhibitors, confirmation, cell-based, luminescence, quadruplicate (AID 588820;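 active = mean inhibition above 46.68%, the untreated control wells mean plus 3 SD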;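 also: 0% = DMSO wells and 100% = gossypol 36 µM treated wells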); settings: HEK293 GAL4-SRC1 luciferase reporter, at 3.6 µM, active compounds read high
Sequence of Nuclear receptor coactivator 1 (Homo sapiens) (Q15788 whole entry, looked up, the tested form may be a part): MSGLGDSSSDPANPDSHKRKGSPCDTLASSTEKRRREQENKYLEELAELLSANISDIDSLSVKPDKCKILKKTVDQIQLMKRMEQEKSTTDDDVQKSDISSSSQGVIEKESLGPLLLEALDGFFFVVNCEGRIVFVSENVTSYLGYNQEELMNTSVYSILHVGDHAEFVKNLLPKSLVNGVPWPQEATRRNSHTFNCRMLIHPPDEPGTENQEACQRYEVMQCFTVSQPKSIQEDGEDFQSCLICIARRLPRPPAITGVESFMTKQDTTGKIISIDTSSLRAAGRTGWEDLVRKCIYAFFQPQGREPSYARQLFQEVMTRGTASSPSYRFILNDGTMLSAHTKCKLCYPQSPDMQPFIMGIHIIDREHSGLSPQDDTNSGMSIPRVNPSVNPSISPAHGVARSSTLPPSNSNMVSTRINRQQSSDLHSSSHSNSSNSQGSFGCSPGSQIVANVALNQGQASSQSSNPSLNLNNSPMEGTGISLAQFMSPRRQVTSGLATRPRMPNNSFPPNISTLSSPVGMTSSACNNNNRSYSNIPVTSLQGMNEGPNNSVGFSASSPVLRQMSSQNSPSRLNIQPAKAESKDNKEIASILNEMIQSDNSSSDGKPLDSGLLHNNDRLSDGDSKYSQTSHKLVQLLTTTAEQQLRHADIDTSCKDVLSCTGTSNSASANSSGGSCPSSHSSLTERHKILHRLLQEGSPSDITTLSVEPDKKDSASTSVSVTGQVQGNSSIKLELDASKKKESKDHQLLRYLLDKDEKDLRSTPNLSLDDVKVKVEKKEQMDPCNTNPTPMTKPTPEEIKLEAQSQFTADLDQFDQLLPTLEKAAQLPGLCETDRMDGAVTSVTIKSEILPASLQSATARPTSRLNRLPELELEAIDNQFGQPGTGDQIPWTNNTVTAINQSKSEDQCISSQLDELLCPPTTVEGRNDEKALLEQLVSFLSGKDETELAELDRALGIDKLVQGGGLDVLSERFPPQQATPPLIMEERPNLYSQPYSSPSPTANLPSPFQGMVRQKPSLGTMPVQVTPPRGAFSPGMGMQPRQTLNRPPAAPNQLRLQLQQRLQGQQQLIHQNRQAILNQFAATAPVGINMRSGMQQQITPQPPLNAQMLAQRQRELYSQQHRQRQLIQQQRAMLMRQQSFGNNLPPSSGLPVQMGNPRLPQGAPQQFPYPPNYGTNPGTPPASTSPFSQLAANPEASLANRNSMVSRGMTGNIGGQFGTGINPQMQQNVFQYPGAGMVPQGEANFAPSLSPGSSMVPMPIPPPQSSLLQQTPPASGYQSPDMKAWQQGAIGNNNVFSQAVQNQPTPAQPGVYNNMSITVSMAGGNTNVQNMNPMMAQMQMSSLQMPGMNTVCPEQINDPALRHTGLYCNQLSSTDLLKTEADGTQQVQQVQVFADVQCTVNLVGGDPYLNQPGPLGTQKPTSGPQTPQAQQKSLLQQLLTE

[4] = VP16 transactivation inhibitors, counter-screen for SRC1 inhibitor project, cell-based, luminescence, high throughput (AID 588824; in the data active = inhibition above about 25%); settings: cell-based VP16 transactivation luciferase luminescence; at 3.6 µM; active compounds read high
[5] = StAR promoter reporter inhibitors, counter-screen for LRH-1 inverse agonist project, cell-based, luminescence, high throughput (AID 651611; in the data active = inhibition above about 28%); settings: StAR promoter luciferase reporter counterscreen, at 3.6 µM, active compounds read high
[6] = molecular target: Nuclear receptor subfamily 5 group A member 2 (Homo sapiens) (UniProt O00482); assay: LRH-1 (NR5A2) inverse agonists, retest, confirmation, cell-based, luminescence (AID 651613; in the data active = inhibition above about 42%;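 also: HEK293T cells co-transfected with LRH-1 and StAR promoter luciferase reporter; 0% = vehicle wells and 100% = parental cells lacking receptor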); settings: cell-based LRH-1 luciferase reporter, inverse agonism; at 3.6 µM; active compounds read high
Sequence of Nuclear receptor subfamily 5 group A member 2 (Homo sapiens) (O00482 whole entry, looked up): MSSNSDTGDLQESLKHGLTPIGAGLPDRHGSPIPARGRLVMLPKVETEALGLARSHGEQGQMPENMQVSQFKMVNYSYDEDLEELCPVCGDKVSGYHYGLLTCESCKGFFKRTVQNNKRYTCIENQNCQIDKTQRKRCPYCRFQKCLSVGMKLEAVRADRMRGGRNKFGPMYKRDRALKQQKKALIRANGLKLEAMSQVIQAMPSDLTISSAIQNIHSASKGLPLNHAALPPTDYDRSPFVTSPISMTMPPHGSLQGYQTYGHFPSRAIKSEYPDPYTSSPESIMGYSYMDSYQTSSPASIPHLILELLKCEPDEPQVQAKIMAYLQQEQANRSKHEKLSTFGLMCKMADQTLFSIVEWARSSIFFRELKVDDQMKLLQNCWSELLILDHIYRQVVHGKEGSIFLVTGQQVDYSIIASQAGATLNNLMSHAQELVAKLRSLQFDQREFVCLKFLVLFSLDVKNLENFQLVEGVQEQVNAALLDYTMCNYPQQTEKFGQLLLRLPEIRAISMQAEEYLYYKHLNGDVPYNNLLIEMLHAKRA

[7] = molecular target: Steroidogenic factor 1 (Homo sapiens) (UniProt Q13285); assay: SF1 (NR5A1) inverse agonists, counter-screen for LRH-1 inverse agonist project, cell-based, luminescence, high throughput (AID 651614; in the data active = inhibition above about 44%;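 also: cells cotransfected with StAR promoter reporter and SF1 expression vector; 0% = vehicle on cells with receptor and 100% = vehicle on cells lacking receptor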); settings: cell-based SF1 luciferase reporter, at 3.6 µM, active compounds read high
Sequence of Steroidogenic factor 1 (Homo sapiens) (Q13285 whole entry, looked up, the tested form may be a part): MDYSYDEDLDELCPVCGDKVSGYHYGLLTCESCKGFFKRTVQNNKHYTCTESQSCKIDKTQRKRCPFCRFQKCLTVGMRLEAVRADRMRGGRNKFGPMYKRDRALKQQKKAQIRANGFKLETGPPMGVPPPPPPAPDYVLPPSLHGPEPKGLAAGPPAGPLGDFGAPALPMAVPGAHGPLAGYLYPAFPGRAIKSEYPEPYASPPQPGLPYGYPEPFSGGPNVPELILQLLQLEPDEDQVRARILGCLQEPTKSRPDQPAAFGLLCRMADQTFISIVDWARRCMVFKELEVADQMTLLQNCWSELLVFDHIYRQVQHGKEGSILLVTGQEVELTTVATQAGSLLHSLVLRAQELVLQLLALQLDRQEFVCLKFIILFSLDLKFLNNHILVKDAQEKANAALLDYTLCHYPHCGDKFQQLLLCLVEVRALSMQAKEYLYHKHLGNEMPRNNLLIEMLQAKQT

[8] = VP16 transactivation reporter inhibitors, counter-screen for LRH-1 inverse agonist project, cell-based, luminescence, high throughput (AID 651615); settings: Gal4-VP16 luciferase reporter cells, at 3.6 µM, active compounds read high
[9] = test system: transactivating tegument protein VP16 (Human herpesvirus 1); assay: VP16 transactivation reporter inhibitors, counter-screen for SRC2 inhibitor project, cell-based, luminescence, single concentration (AID 652007; in the data active = inhibition above about 36%); settings: cell-based VP16 transactivation luciferase reporter, at 8.9 µM, active compounds read high
[10] = molecular target: Nuclear receptor coactivator 2 (Homo sapiens) (UniProt Q15596); assay: SRC2 coactivator transcriptional activity inhibitors, confirmation, cell-based, luminescence, HEK293, triplicate (AID 652008;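 active = mean inhibition above 46.5%, the solvent-only control mean plus 3 SD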;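 also: 0% = DMSO-treated cells and 100% = Gossypol at 36 µM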); settings: HEK293 GAL4-SRC2 luciferase reporter, at 8.9 µM, active compounds read high

Row | SMILES | inhibition [1] | inhibition [2] | inhibition [3] | inhibition [4] | inhibition [5] | inhibition [6] | inhibition [7] | inhibition [8] | inhibition [9] | inhibition [10]
1 | CC(=O)OC[C@]12CC[C@H]3[C@@](C)(CC[C@H]4C(C)(C)CCC[C@]34C)[C@@H]1CC(C1=CC(=O)OC1O)O2 (stereo not given in full) | 93.2% (active) | 90% (active) | -93.3% | 90.8% (active) | 92.7% (active) | 110% (active) | 97.1% (active) | 95% (active) | 96% (active) | 93.4% (active)
2 | O=C(NCCc1ccccc1)c1ccc2c(c1)OCCO2 | 41.6% | 11.9% | -81.6% | 0.41% | 29.6% (active) | -10.6% | 42% | 7.34% | 44.1% (active) | 77.7% (active)
3 | O=C(CCl)N(c1ccccc1)C1CCS(=O)(=O)C1 (stereo not given) | 55.4% (active) | 18% | 22.3% | 14% | 50.6% (active) | 71.3% (active) | 65.1% (active) | 16.8% | 40.7% (active) | 57.2% (active)
4 | CCOc1cc(CNc2ccc3c(c2)OCCO3)cc(Br)c1OC | 50.5% (active) | 29.5% (active) | -15.9% | -7.96% | 39.5% (active) | -55.6% | 23.8% | -1.87% | 1.28% | 48.8% (active)
5 | CC(C)CCCCCCCCCCCCC(=O)NCC(=O)NC1C(C)OC(Nc2ncnc3nc[nH]c23)C(O)C1O (stereo not given) | 98.9% (active) | 98.8% (active) | 96.6% (active) | 98.8% (active) | 94.7% (active) | 111% (active) | 97.7% (active) | 95.8% (active) | 76.9% (active) | 72.2% (active)
6 | CN(C(=O)COc1ccccc1C(=O)NCCOc1ccccc1)c1ccccc1 | 20.1% | 32.4% (active) | -24.3% | 32.8% (active) | 63.6% (active) | 31.8% | 54.3% (active) | 37.1% (active) | 36.4% (active) | 47.3% (active)
7 | Cc1c(C)c2ccc(OCC(=O)Nc3ccccn3)c(C)c2oc1=O | 78.5% (active) | 72.3% (active) | 50.1% (active) | 59.6% (active) | 67.5% (active) | 68.8% (active) | 76.4% (active) | 69.7% (active) | 81.3% (active) | 90.3% (active)
8 | O=C(N/N=C/c1ccc(O)cc1O)c1ccc(CN2C(=O)c3cccc4cccc2c34)cc1 | 67.2% (active) | 77.8% (active) | 78.5% (active) | 76.2% (active) | 84.8% (active) | 101% (active) | 89.2% (active) | 82.6% (active) | -14.6% | 18.8%
9 | S=C(Nc1ccccc1)Nc1ccc(OCc2ccc(Cl)cc2Cl)cc1 | 46.7% (active) | 25.4% | 43.6% | 24.4% | 63.4% (active) | 72.3% (active) | 59.5% (active) | 39.4% (active) | 83.7% (active) | 93.9% (active)
10 | COc1ccc([C@@]23Oc4cc(OC)cc(OC)c4[C@]2(O)[C@H](O)[C@H](C(=O)N(C)C)[C@H]3c2ccccc2)cc1 | 95.7% (active) | 93.7% (active) | 85.6% (active) | 92.9% (active) | 97.6% (active) | 111% (active) | 99.3% (active) | 98.2% (active) | 56.2% (active) | 68.6% (active)
11 | CSC1SCC2C(=O)N(C)C(C(C)C)C(=O)OCC(NC(=O)c3cnc4ccccc4n3)C(=O)NC(C)C(=O)N(C)C1C(=O)N(C)C(C(C)C)C(=O)OCC(NC(=O)c1cnc3ccccc3n1)C(=O)NC(C)C(=O)N2C (stereo not given) | 96.8% (active) | 96.7% (active) | 85.7% (active) | 96.8% (active) | 86.5% (active) | 107% (active) | 97.1% (active) | 97.3% (active) | 62.2% (active) | 51.1% (active)
12 | COc1cc(C=CC(=O)c2cc(OC)c(OC)c(OC)c2)cc(OC)c1OC | 72.3% (active) | 57.4% (active) | 38.1% | 46.4% (active) | 73.1% (active) | 67.1% (active) | 76.1% (active) | 69.1% (active) | 47.7% (active) | 73% (active)
13 | Oc1ccc(CCNc2ncnc3ccc(Cl)cc23)cc1 | 64.9% (active) | 61.6% (active) | 60.8% (active) | 62% (active) | 43.6% (active) | 70.5% (active) | 68.7% (active) | 78.6% (active) | 26.7% | 65.6% (active)
